Screens (PubChem)
An excerpt weighted towards active compounds, which were near 7.5% of everything screened.
KinaseGlo FLuc: Counterscreen for Luciferase (Kinase-Glo TM) Inhibition. Luciferin 4-monooxygenase (Photuris pensylvanica), Q27757. Kinase-Glo luciferase, ATP luminescence, 8 min. Potency, µM (series often up to 38.3 µM), inactives show at the top dose activity change, negative = inhibition, actives largely listed as inhibitors. 0.28% of 200,000 active; note: % is set by controls: 0 for no effect and ±100 for the full control effect; nearly all actives have a fitted effect of over 60% in size
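Compound is pinned into ATP-containing buffer (10 uM ATP, imidazole pH 7.2, 7 mM MgCl2). Kinase-Glo luciferase reagent is then added. Light output is recorded following an 8-min room-temperature incubation.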
NPC1 prom act: qHTS Assay for NPC1 Promoter Activators; Potency, µM (doses to about 9.22 µM), for the others: at the highest dose activation, actives largely listed as activators; 2.4% of 320,000 active; AID 485313, 2010; Huh7 NPC1 promoter luciferase reporter, 24 h; note: % of control where 0% means no effect; nearly all actives have a fitted effect of over 60% in size
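NPC1 promoter–luciferase Huh7 cells; 24 h compound; luminescence.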
Rab9 prom act: qHTS Assay for Rab9 Promoter Activators. AID 485297, 2010. 2.8% of 320,000 active. Huh7 Rab9 promoter-luciferase reporter, luminescence, 24 h. Potency, µM (doses to about 9.22 µM), for the others: at the top dose activation, negative = inhibition, hits mostly activators; note: % of control where 0% means no effect; nearly all actives have a fitted effect of over 60% in size
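Luciferase signal after 10 min detection reagent at ambient indicates Rab9 promoter upregulation; stably transfected Huh7 cells were treated 24 h with compound in DMSO at 37 °C, 5% CO2.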
ELG1 genotoxic: qHTS screen for small molecules that induce genotoxicity in human embryonic kidney (HEK293T) cells expressing luciferase-tagged ELG1; Potency, µM (series often up to 46 µM), for inactives: at the top dose activity change, positive = activation, hits mostly activators; HEK293T ELG1-luciferase reporter, luminescence, 16 h; 1.3% of 330,000 active; note: % of control where 0% means no effect; nearly all actives have a fitted effect of over 60% in size
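Cells (2,000/well) expressing the ELG1-luciferase fusion are dosed by pin tool and kept 16 hr at 37 °C, 5% CO2. Signal comes from ONE-Glo luciferase reagent after 30 min at room temperature.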
FLuc counter: qHTS profiling assay for firefly luciferase inhibitor/activator using purifed enzyme and Km concentrations of substrates (counterscreen for miR-21 project) | Luciferin 4-monooxygenase (Photinus pyralis), P08659 | 6.9% of 360,000 active | purified FLuc, Km substrates, luminescence inhibition | Potency, µM (top dose mostly 57.5 µM), without a hit: top-dose activity change, negative = inhibition, usual class: inhibitors;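 note: plate controls were vehicle for no effect and reference inhibitor for full effect; nearly all actives have a fitted effect of over 55% in size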
Target sequence (P08659 whole entry, looked up): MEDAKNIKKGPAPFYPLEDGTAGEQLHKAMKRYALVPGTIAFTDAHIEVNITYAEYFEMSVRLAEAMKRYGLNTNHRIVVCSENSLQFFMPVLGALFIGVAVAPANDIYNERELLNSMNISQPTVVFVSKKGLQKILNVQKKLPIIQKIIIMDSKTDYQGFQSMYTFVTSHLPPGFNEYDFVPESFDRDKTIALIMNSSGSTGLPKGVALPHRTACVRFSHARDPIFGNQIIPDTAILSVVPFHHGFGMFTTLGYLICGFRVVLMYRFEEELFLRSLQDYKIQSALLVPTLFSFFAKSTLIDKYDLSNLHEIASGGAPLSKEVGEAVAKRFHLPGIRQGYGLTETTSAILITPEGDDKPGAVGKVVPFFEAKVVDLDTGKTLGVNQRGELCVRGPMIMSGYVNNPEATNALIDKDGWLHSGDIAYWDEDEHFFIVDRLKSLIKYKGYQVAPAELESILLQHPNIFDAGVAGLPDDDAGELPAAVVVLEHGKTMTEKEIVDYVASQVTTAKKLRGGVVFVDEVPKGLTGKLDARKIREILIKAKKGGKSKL
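Biochemical qHTS of compounds, final roughly 60 µM downward over six points, against 10 nM purified firefly luciferase using Km concentrations of substrates (10 uM D-luciferin, 10 uM ATP) in Tris acetate pH 7.5 buffer; luminescence output.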
SMN2 splice enh: qHTS Assay for Enhancers of SMN2 Splice Variant Expression; Potency, µM (series often up to 46.1 µM), for the others: at the top dose activity change, positive = activation, usual class: activators; 2.8% of 210,000 active; HEK293 SMN2-luciferase splicing reporter, luminescence, 30-36 h; note: % of control where 0% means no effect; nearly all actives have a fitted effect of over 55% in size
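HEK293 cells carry an SMN2 minigene-luciferase reporter in which exon 7 inclusion puts luciferase in frame. Cells were seeded at 2000 cells/well, attached for 10-12 hours, then exposed to compounds for 30-36 hours at 37C before ONE-Glo luminescence.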
Numbers without * were called inactive; ? = inconclusive; / = no result given; [ ] = dose if it differs, or a comment. Calls come from the whole dose curve; as a rule, active = well fitted curve in the direction sought with a large enough effect; inconclusive = small, poorly fitted or top-dose-only effect, or another doubt; inactive = no such curve, though single readings can be large; an effect the other way counts as inactive or inconclusive. Potency is the fitted concentration of half-maximal effect.

SMILES	KinaseGlo FLuc	NPC1 prom act	Rab9 prom act	ELG1 genotoxic	FLuc counter	SMN2 splice enh
CC(=O)c1ccc(N=Nc2ccc(N)cc2)cc1	/	0.398µM*	0.316µM*	?	1.51µM*	/
COc1ccccc1C(=O)NNC(=O)c1ccc(NC(=O)CC(C)C)cc1	/	1.1%	9.1%	1.7%	-12.1%	/
Cc1noc(C)c1C(=O)N1CCC2(CCCN(C(=O)Nc3cccc(F)c3)C2)CC1	-4.4%	/	/	/	/	-6.2%
COc1ccc(/C=C2\SC(=S)N(CCC(=O)N3CCCCC3CCO)C2=O)cc1 (stereo not given)	/	-0.6%	-6.0%	-9.0%	?	/
CCCCN1C(=O)C(=O)N(c2ccccc2)C1=S	-13.2%	3.16µM*	3.55µM*	?	12µM*	11.2µM*
COC(=O)C1=C(C(=O)OC)[C@@H]2Nc3ccccc3[C@@]23C[C@@H](C(=O)OC)N(S(=O)(=O)c2cccs2)C3=N1	-7.2%[7.66 µM]	/	/	/	/	17.9%[9.22 µM]
CC(C)CSc1nnc2c3ccccc3n(C)c2n1	/	18.3%	5.9%	?	10.7µM*	/
CCOc1ccccc1NC(=O)Cn1c(=O)n(CCC(=O)NCc2ccc3c(c2)OCO3)c(=O)c2ccccc21	/	/	/	/	3.2%	17.4%
COc1ccc(-n2ncc3c(NC(C)(C)CO)ncnc32)cc1	/	/	/	/	4.78µM*	/
Cc1sc(NC(=O)CSC2=NCCS2)nc1-c1ccccc1	1.7%	1.0%	-0.3%	-5.1%	-14.7%	-21.1%
Cc1cc(=O)oc2cc(NC(=O)c3ccc(OC(F)F)cc3)ccc12	/	?	?	4.47µM*	-14.2%	/
COCCCN1C(=O)c2ccc(C(=O)Nc3cccc(OC)c3)cc2C1=O	?	-1.0%	7.7%	?	10.7µM*	-7.8%
CSc1ccc(/C=C/c2nc3ccccc3n2S(=O)(=O)c2ccc(Br)cc2)cc1	/	/	/	/	0.0426µM*	0.501µM*
COCCCn1c(SCC(=O)OC2CCCCC2)nnc1-c1cccs1	0.1%	0.1%	6.6%	-0.5%	19µM*	-5.0%
N#Cc1nc(NCC(F)F)nc(Nc2cc(F)cc(F)c2)n1	/	-24.7%	-32.6%	12.2%	1.2%	/
N[C@@H](Cn1cc(F)c(=O)[nH]c1=O)C(=O)O	4.2%	/	/	/	/	/
COc1cc(/C=N/NC(=S)NCc2ccco2)cc(OC)c1OC	1.0%	-1.2%	-3.2%	31.9%	-0.4%	35.5µM*
Cc1cc(C)c(C#N)c(OCC(=O)c2ccc(Br)cc2)n1	6.3%	0.9%	6.2%	-0.9%	-0.5%	-10.8%
Cc1ccc(-c2cc(C(=O)OCC(=O)N(C)c3c(N)n(Cc4ccccc4)c(=O)[nH]c3=O)c3ccccc3n2)o1	/	8.0%	19.1%	?	2.39µM*	/
CN(C)C(=O)c1ccc(NC(=O)c2cncc(Br)c2)cc1	-20.2%	16.8%	22.5%	-3.6%	?	?
O=C(NCc1ccc(-c2nc3ccccc3s2)cc1)c1cc2ccccc2o1	/	1.3%	1.9%	12.0%	?	/
COC(C[C@@H](O)[C@@H](C)[C@@H](O)COCc1ccccc1)OC	/	-3.0%	-2.0%	2.7%	-1.1%	/
COc1ccc2cc3cc(C(=O)N4CCCCCC4)oc3nc2c1	/	0.891µM*	0.501µM*	2.59µM*	1.9µM*	/
Cc1ccc(C(=O)COC(=O)c2cc(=O)[nH]c3ccccc23)cc1C	2.0%	2.2%	?	20.6µM*	1.07µM*	21.3%
O=C(N/N=C/c1ccc(OCc2ccccc2)cc1)c1cccs1	-1.6%	?	?	7.8%	-11.5%	-0.5%
SMILES	KinaseGlo FLuc	NPC1 prom act	Rab9 prom act	ELG1 genotoxic	FLuc counter	SMN2 splice enh
COc1ccc(-c2cc3ccccc3s2)cc1[C@H]1[C@H]2C=CC[C@@H](C)[C@@H]2C(=O)N1Cc1ccccc1	/	3.16µM*	2.82µM*	?	1.35µM*	/
Cc1cc(C(=O)CSc2cccc[n+]2[O-])c(C)n1-c1ccccc1	1.1%	0.447µM*	0.447µM*	?	1.69µM*	1µM*
Fc1ccc(OCc2nc(-c3ccc(Br)o3)no2)c(F)c1	-3.7%	22.6%	16.0%	16.4%	16.9µM*	-2.1%
Cc1ccc(NC(=O)COC(=O)c2c(C)nn(-c3ccccc3)c2C)cc1	/	0.3%	-6.1%	1.7%	-2.5%	/
CC(=O)Nc1ccc(NC(=O)CCc2nc3sc4c(c3c(=O)[nH]2)CCCC4)cc1	/	6.1%	-0.2%	0.1%	?	/
Cn1c(-c2ccccc2)c(C#Cc2ccc(N)cc2)c2ccccc21	/	/	/	-2.4%	/	/
CCOc1cc(C(=O)Nc2nnc(C)s2)cc(OCC)c1OCC	1.6%	0.5%	-5.7%	-0.4%	10.1%	?
Oc1ccc(/C=N/NC(=S)N2CCOCC2)cc1	?	26.3%	28.2%	9.4%	7.57µM*	-45.5%
Cc1ccc(C)c(OCc2cc(C(=O)N3CCN(C(=O)c4ccco4)CC3)no2)c1	/	3.16µM*	4.47µM*	?	19µM*	/
C/C(=N\NC(=O)c1ccn(C)n1)c1cccc(NC(=O)c2ccc(C)s2)c1	-1.9%	?	29.6%	8.1%	3.01µM*	?
Cc1cc(S(=O)(=O)N2CCCOC2CNC(=O)C(=O)NCc2cccs2)ccc1F (stereo not given)	/	3.0%	-8.6%	-5.7%	6.4%	/
CC(C)Cc1ccc(C(=O)NCCOc2ccccc2)o1	/	0.316µM*	0.794µM*	3.26µM*	0.953µM*	/
COc1ccc(Cc2nc(C(=O)Nc3ccccc3)cs2)cc1	-1.4%	?	21.9%	0.0%	19µM*	-67.3%
CCOc1ccc(CNC(=O)CC(C)n2nc(C)cc2C)cc1OC (stereo not given)	/	/	/	/	-4.8%	/
COc1ccc2cc(C(=O)N(C)CC(=O)Nc3ccccc3Br)ccc2c1	/	11.4%	26.3%	0.9%	21.3µM*	/
CC(c1ccccn1)N(C)C(=O)c1ccc2nc(Cc3ccccc3F)oc2c1 (stereo not given)	/	?	2.82µM*	13µM*	6.75µM*	/
CC1CCC(=O)N(CCSc2ccccc2)CC1 (stereo not given)	/	1.12µM*	0.891µM*	?	5.36µM*	/
Brc1cccc(-c2nn(-c3ccccc3)c3c2cnc2cc4c(cc23)OCO4)c1	/	/	/	/	0.7%	-9.9%
COc1ccc2cc3cc(C(=O)N4CCCCC4C)oc3nc2c1 (stereo not given)	/	1.12µM*	0.447µM*	2.31µM*	3.38µM*	/
COc1cccc(CSc2nc3ccncc3[nH]2)c1	/	1.58µM*	2.82µM*	-17.6%	13.5µM*	/
CCn1c(SCC(=O)Nc2ccc(N3CCOCC3)cc2)nnc1-c1ccc(OC)cc1	-2.7%	-2.4%	-2.7%	-5.7%	15.1µM*	-12.3%
O=S(=O)(Nc1nc2c(s1)CCCC2)c1ccc2ccccc2c1	24.1%	0.2%	-1.7%	-1.9%	0.8%	-40.6%
